Reference: PubChem BioAssay (NCATS)
Results filed as inconclusive are left out. The source made the active and inactive calls. The call rests on the fitted dose curve; in most records, active means well fitted cell-killing curve with a large enough effect; inconclusive means small, poorly fitted or top-dose-only effect, or effect the other way; inactive means flat fitted curve, though single readings scatter.

Key:
Test in all cases: Primary qHTS to identify gynecologic anti-cancer compounds using libraries of approved drugs and bioactive compounds (AID 1345084); further: nearly all actives have a fitted effect of over 55% in size
CAOV3 = conditions: Gynecologic cancer cell panel viability, ATPlite luminescence, 48 h; series mostly up to 57.5 µM
Procedure, shortened: (§1)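 Cytotoxicity screen measuring ATP content by luciferase luminescence. Each compound is applied at five concentrations for 48 h at 37 C with 5% CO2.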

CASKI = conditions: Gynecologic cancer cell panel viability, ATPlite luminescence, 48 h; series mostly up to 57.5 µM
Procedure, shortened: as §1

Es-2 = conditions: Gynecologic cancer cell panel viability, ATPlite luminescence, 48 h; series mostly up to 57.5 µM
Procedure, shortened: as §1

HeLa = conditions: Gynecologic cancer cell panel viability, ATPlite luminescence, 48 h; series mostly up to 57.5 µM
Procedure, shortened: as §1

Hek293T = conditions: Gynecologic cancer cell panel viability, ATPlite luminescence, 48 h, control line for the selectivity index; series mostly up to 57.5 µM
Procedure, shortened: as §1

JEG-3 = conditions: Gynecologic cancer cell panel viability, ATPlite luminescence, 48 h; series mostly up to 57.5 µM
Procedure, shortened: as §1

OV90 = conditions: Gynecologic cancer cell panel viability, ATPlite luminescence, 48 h; series mostly up to 57.5 µM
Procedure, shortened: as §1

PA-1 = conditions: Gynecologic cancer cell panel viability, ATPlite luminescence, 48 h; series mostly up to 57.5 µM
Procedure, shortened: as §1

SKOV3 = conditions: Gynecologic cancer cell panel viability, ATPlite luminescence, 48 h; series mostly up to 57.5 µM
Procedure, shortened: as §1

Tov-21-G = conditions: Gynecologic cancer cell panel viability, ATPlite luminescence, 48 h; series mostly up to 57.5 µM
Procedure, shortened: as §1

Tov112D = conditions: Gynecologic cancer cell panel viability, ATPlite luminescence, 48 h; series mostly up to 57.5 µM
Procedure, shortened: as §1
On the % scale 0 is the no-effect control and ±100 the full control effect.

COc1cc([C@@H]2Oc3c(OC)cc(CCCO)cc3[C@@H]2CO[C@@H]2O[C@H](CO)[C@@H](O)[C@H](O)[C@H]2O)ccc1O
inactive: Potency (CAOV3) | Potency (CASKI) | Potency (Es-2) | Potency (HeLa) | Potency (Hek293T) | Potency (JEG-3) | Potency (OV90) | Potency (PA-1) | Potency (SKOV3) | Potency (Tov-21-G) | Potency (Tov112D)

CC(=O)c1c(O)cc2c(c1C)C(=O)CC(O)C2 (centres undefined)
inactive: Potency (CAOV3) | Potency (CASKI) | Potency (Es-2) | Potency (HeLa) | Potency (Hek293T) | Potency (JEG-3) | Potency (OV90) | Potency (PA-1) | Potency (SKOV3) | Potency (Tov-21-G) | Potency (Tov112D)

CC(=O)O[C@@H]1[C@@H](OC(=O)/C=C/c2ccccc2)[C@H](C)O[C@@H](O[C@H]2[C@@H]3C=CO[C@@H](O[C@@H]4O[C@H](CO)[C@@H](O)[C@H](O)[C@H]4O)[C@@H]3[C@@]3(CO)O[C@@H]23)[C@@H]1OC(C)=O
inactive: Potency (CAOV3) | Potency (CASKI) | Potency (Es-2) | Potency (HeLa) | Potency (Hek293T) | Potency (JEG-3) | Potency (OV90) | Potency (PA-1) | Potency (SKOV3) | Potency (Tov-21-G) | Potency (Tov112D)

C=CC1(C)CC(O)C2(CCC3C(C)(C(=O)O)CCCC3(C)C2=O)C1 (centres undefined)
inactive: Potency (CAOV3) | Potency (CASKI) | Potency (Es-2) | Potency (HeLa) | Potency (Hek293T) | Potency (JEG-3) | Potency (OV90) | Potency (PA-1) | Potency (SKOV3) | Potency (Tov-21-G) | Potency (Tov112D)

CN1C(=O)N[C@@H](Cc2c[nH]c3c(Cl)cccc23)C1=O
inactive: Potency (CAOV3) | Potency (CASKI) | Potency (Es-2) | Potency (HeLa) | Potency (Hek293T) | Potency (JEG-3) | Potency (OV90) | Potency (PA-1) | Potency (SKOV3) | Potency (Tov-21-G) | Potency (Tov112D)

OC[C@H]1O[C@@H](Oc2ccc3c(c2)OC[C@H]2c4cc5c(cc4O[C@@H]32)OCO5)[C@H](O)[C@@H](O)[C@@H]1O
inactive: Potency (CAOV3) | Potency (CASKI) | Potency (Es-2) | Potency (HeLa) | Potency (Hek293T) | Potency (JEG-3) | Potency (OV90) | Potency (PA-1) | Potency (SKOV3) | Potency (Tov-21-G) | Potency (Tov112D)

CC1=C2C(=O)O[C@@H](c3ccoc3)[C@]2(C)CCC1
inactive: Potency (CAOV3) | Potency (CASKI) | Potency (Es-2) | Potency (HeLa) | Potency (Hek293T) | Potency (JEG-3) | Potency (OV90) | Potency (PA-1) | Potency (SKOV3) | Potency (Tov-21-G) | Potency (Tov112D)

C=C(C(=O)O)C1CCC(C)C2CCC(=O)OC2(C)C1 (centres undefined)
inactive: Potency (CAOV3) | Potency (CASKI) | Potency (Es-2) | Potency (HeLa) | Potency (Hek293T) | Potency (JEG-3) | Potency (OV90) | Potency (PA-1) | Potency (SKOV3) | Potency (Tov-21-G) | Potency (Tov112D)

CC(=O)NC(C(=O)OC1CCC(C)(C)C2CC=C3C(=O)OCC3(O)C12C)C(C)C (centres undefined)
inactive: Potency (CAOV3) | Potency (CASKI) | Potency (Es-2) | Potency (HeLa) | Potency (Hek293T) | Potency (JEG-3) | Potency (OV90) | Potency (PA-1) | Potency (SKOV3) | Potency (Tov-21-G) | Potency (Tov112D)

C[C@@H]1O[C@@H](O[C@H]2[C@H](O[C@H]3[C@H](O[C@H]4CC[C@@]5(C=O)C(CC[C@]6(C)C5CC=C5C7CC(C)(C)C[C@@H](O)[C@]7(C)CC[C@]56C)C4(C)C)O[C@H](C(=O)O)[C@@H](O)[C@@H]3O)OC[C@@H](O)[C@@H]2O)[C@H](O)[C@H](O)[C@H]1O (some centres undefined)
inactive: activity change, negative = cytotoxicity (CAOV3) 38.3% [at 11.6 µM] | activity change, negative = cytotoxicity (CASKI) 0.905% [at 11.6 µM] | activity change, negative = cytotoxicity (Es-2) 9.36% [at 11.6 µM] | activity change, negative = cytotoxicity (HeLa) 2.37% [at 11.6 µM] | activity change, negative = cytotoxicity (Hek293T) -7.04% [at 11.6 µM] | activity change, negative = cytotoxicity (JEG-3) 9.31% [at 11.6 µM] | activity change, negative = cytotoxicity (OV90) 6.53% [at 11.6 µM] | activity change, negative = cytotoxicity (PA-1) 13.9% [at 11.6 µM] | activity change, negative = cytotoxicity (SKOV3) 13.5% [at 11.6 µM] | activity change, negative = cytotoxicity (Tov-21-G) 8.97% [at 11.6 µM] | activity change, negative = cytotoxicity (Tov112D) 15.2% [at 11.6 µM]

CC(/C=C/[C@]1(O)[C@@]2(C)CO[C@@]1(C)C[C@@H](O)C2)=C\C(=O)O[C@@H]1O[C@H](CO)[C@@H](O)[C@H](O)[C@H]1O
inactive: Potency (CAOV3) | Potency (CASKI) | Potency (Es-2) | Potency (HeLa) | Potency (Hek293T) | Potency (JEG-3) | Potency (OV90) | Potency (PA-1) | Potency (SKOV3) | Potency (Tov-21-G) | Potency (Tov112D)

C=C1CCC[C@]2(C)C[C@]3(O)OC(=O)C(C)=C3C[C@@H]12
inactive: Potency (CAOV3) | Potency (CASKI) | Potency (Es-2) | Potency (HeLa) | Potency (Hek293T) | Potency (JEG-3) | Potency (OV90) | Potency (PA-1) | Potency (SKOV3) | Potency (Tov-21-G) | Potency (Tov112D)

CC(=O)O[C@@H]1[C@H](O[C@@H]2O[C@H](CO)[C@@H](O)[C@H](O)[C@H]2O)[C@@H](O[C@@H]2O[C@@H](C)[C@H](O)[C@@H](O[C@@H]3O[C@H](CO)[C@@H](O)[C@H](O)[C@H]3O)[C@H]2O)[C@H](OC(=O)C23CCC4(C)C(=CCC5C6(C)CC(O)C(O[C@@H]7O[C@H](C(=O)O)[C@@H](O)[C@H](O)[C@H]7O)C(C)(C(=O)O)C6CCC54C)C2CC(C)(C)CC3O)O[C@@H]1C (some centres undefined)
inactive: activity change, negative = cytotoxicity (CAOV3) 14.4% [at 6.55 µM] | activity change, negative = cytotoxicity (CASKI) 24.3% [at 6.55 µM] | activity change, negative = cytotoxicity (Es-2) 1.96% [at 6.55 µM] | activity change, negative = cytotoxicity (HeLa) -1.78% [at 6.55 µM] | activity change, negative = cytotoxicity (Hek293T) 14.8% [at 6.55 µM] | activity change, negative = cytotoxicity (JEG-3) 1.97% [at 6.55 µM] | activity change, negative = cytotoxicity (OV90) 8.45% [at 6.55 µM] | activity change, negative = cytotoxicity (PA-1) 25.5% [at 6.55 µM] | activity change, negative = cytotoxicity (SKOV3) 2.37% [at 6.55 µM] | activity change, negative = cytotoxicity (Tov-21-G) 4.93% [at 6.55 µM] | activity change, negative = cytotoxicity (Tov112D) 4.44% [at 6.55 µM]

C[C@@H]1CC[C@H]2C(C)(C)[C@H](O)[C@H](O)C[C@]2(C)[C@@]12Cc1c(O)cc3c(c1O2)CNC3=O
inactive: Potency (CAOV3) | Potency (CASKI) | Potency (Es-2) | Potency (HeLa) | Potency (Hek293T) | Potency (JEG-3) | Potency (OV90) | Potency (PA-1) | Potency (SKOV3) | Potency (Tov-21-G) | Potency (Tov112D)
